High-throughput results deposited in PubChem BioAssay by National Center for Advancing Translational Sciences (NCATS).
KB-3-1 cytotox: kills parental KB-3-1 adenocarcinoma cells; KB-3-1 viability, CellTiter-Glo ATP luminescence, 72 h; Potency, µM (series often up to 46.1 µM), hits mostly cytotoxic; 400,000 tested, 1.4% active; also: % is scaled to controls: 0 for no effect and ±100 for the full control effect; nearly all actives have a fitted effect of over 60% in size
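Multi-concentration cytotoxicity screen in KB-3-1 cells grown in DMEM lacking phenol red with 10% FBS. After 72 h at 37 °C with compound, ATP-dependent luminescence was recorded.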
KB-V1 MDR tox: kills drug-selected multidrug resistant KB-V1 cells. KB-V1 MDR cells viability, CellTiter-Glo, 72 h. Potency, µM (series often up to 46.1 µM), hits mostly cytotoxic. 400,000 tested, 3.4% active; also: % is scaled to controls: 0 for no effect and ±100 for the full control effect; nearly all actives have a fitted effect of over 60% in size
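KB-V1 MDR subline cells in DMEM (phenol-red free, 10% FBS) exposed to compounds in qHTS concentration series for 72 h at 37 degrees C. Viability read by CellTiter-Glo luminescence; concentration-effect curves fitted after normalization and correction.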
HT1080-NT tox: kills 2HG-producing HT-1080-NT fibrosarcoma cells; HT-1080-NT fibrosarcoma viability, CellTiter-Glo ATP luminescence, 48 h; AID 686970; 360,000 tested, 1.6% active; Potency, µM (titrated, usually from 46.1 µM), for the others: at the top dose activity, negative = less viability, usual class: cytotoxic;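 also: NT is the 2HG producing partner of a matched IDH1 knockdown line; 0% = DMSO-treated cells and -100% = media-only wells without cells; nearly all actives have a fitted effect of over 55% in size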
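750 cells/well, RPMI + 5% FBS; 2 h settle, compound pin-transfer, 48 h at 37 degrees C. CellTiter-Glo 10 min RT, luminescence. Normalized to DMSO and media-only wells.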
MCF10A rerep: inducers of DNA re-replication in MCF 10A breast cells; 350,000 tested, 2.9% active; AID 624296; MCF 10A DNA re-replication, Hoechst nuclear intensity, 48 h; Potency, µM (series often up to 46.1 µM), inactives show at the top dose activity, positive = re-replication, hits mostly activators; also: % of control where 0% means no effect; nearly all actives have a fitted effect of over 50% in size
HT1080 IDH1KD tx: toxicity to HT-1080 IDH1 knockdown cells (counter line); HT-1080 IDH1 knockdown viability, ATP luminescence, 48 h; Potency, µM (top dose mostly 46.1 µM), for the others: at the top dose activity, negative = toxicity, hits mostly cytotoxic; 360,000 tested, 2% active;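 also: 0% = DMSO wells and -100% = cell-free medium wells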
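Viability of IDH1-knockdown HT-1080 fibrosarcoma cells was assessed by CellTiter-Glo after 48 h at 37 °C with titrated compound; concentration-effect curves were classified by fit quality and response size.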
SW480 rereplic: DNA re-replication induction in SW480 cells | Potency, µM (highest dose often 46.1 µM), without a hit: top-dose re-replication activation, actives largely listed as activators | 340,000 tested, 1.8% active | SW480 DNA re-replication, Hoechst DNA content imaging, 48 h | AID 624297; also: % of control where 0% means no effect; nearly all actives have a fitted effect of over 55% in size
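Quantitative HTS format with DMSO vehicle controls; 48 hr drug incubation at 37 C, then 40 min Hoechst staining and scanning imager measurement at 405 nm excitation.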
The depositor's hits bear a star; i = inactive; ? = inconclusive; . = no result shown; [ ] = another dose, or the depositor's remark. Compounds with a hit are over-represented: about 7.9% of the library has one in this group of screens. Calls follow the shape of the dose curve; as a rule, active = well fitted curve in the direction sought with a large enough effect; inconclusive = small, poorly fitted or top-dose-only effect, or another doubt; inactive = no such curve, though single readings can be large; an effect the other way counts as inactive or inconclusive. Potency is read from the fitted curve at half-maximal effect.

SMILES | KB-3-1 cytotox | KB-V1 MDR tox | HT1080-NT tox | MCF10A rerep | HT1080 IDH1KD tx | SW480 rereplic
CCOc1ccccc1-c1nc2c([nH]1)c(=O)n(C)c(=O)n2C | ? | 10.3µM* | 5.0% | 1.6% | 3.0% | 19.0%
COc1ccc(CCNC(=O)c2ccc3c(c2)CCN3S(C)(=O)=O)cc1OC | i | i | . | . | . | .
CCN(CC)CCCN(C(=O)c1ccc(OC)cc1)c1nc(-c2ccc(OC)cc2)cs1 | ? | i | 23.1µM* | ? | 14.6µM* | ?
O=C(CCN1CCCCC1)c1ccc2c(c1)OCCO2 | i | i | ? | -42.3% | 5.62µM* | ?
COc1ccc(S(=O)(=O)N(C)CC(=O)Nc2ccccc2C(F)(F)F)cc1 | i | i | 5.5% | -8.1% | -0.2% | 4.2%
O=C(c1ccc(N2CCN(C(=O)c3ccccc3)CC2)cc1)c1cccc(F)c1 | ? | 9.2µM* | -26.9% | 9.2µM* | -4.6% | 7.5%
COc1ccc(OC)c(C2CC(c3ccccc3)=NN2C(=S)Nc2ccccc2)c1 (stereo not given) | i | i | ? | 4.11µM* | ? | 4.61µM*
Cc1cc(=O)c2c([nH]1)c(C)cc1[nH]c(C)c(C)c12 | ? | i | -0.2% | 7.7% | 0.2% | 9.2µM*
O=C(NNc1ccccn1)C(=O)NNS(=O)(=O)c1ccc(Cl)cc1 | ? | 18.4µM* | -21.0% | ? | ? | ?
Cc1ccc(S(=O)(=O)N2CCC(C(=O)N3CCC[C@H]3C(=O)NCc3ccccc3)CC2)cc1 | i | ? | -1.9% | 2.1% | -0.2% | -16.6%
Cc1cc(C)c2c(c1)/C(=N/NS(=O)(=O)c1ccc(Br)cc1)CCC2 | i | ? | -26.7% | 7.08µM* | -20.1% | 2.7%
CC(OC(=O)Cc1n[nH]c(=O)c2ccccc12)C(=O)Nc1ccc(F)cc1 (stereo not given) | i | i | 7.2% | 0.9% | -4.8% | -136.0%
CSc1ccc(/C=C/c2nc3ccccc3n2S(=O)(=O)c2cccc(Cl)c2)cc1 | 14.6µM* | i | . | . | . | .
CN(C(=O)NC1CCCCC1)[C@H]1C[C@H]2c3[nH]c4ccccc4c3CCN2C(=O)[C@H]1CO | 6.51µM* | i | -20.1% | . | -24.7% | .
O=Cc1ccc(Sc2nnc(-c3ccccc3)o2)c([N+](=O)[O-])c1 | ? | ? | ? | 2.91µM* | -24.2% | ?
Nc1nnc(CC(c2ccccc2)c2ccccc2)s1 | i | 23.1µM* | 1.9% | 16.7% | 1.1% | -1.5%
Cc1nn(C)c(C)c1N1C(=O)c2cccc3c(N)ccc(c23)C1=O | i | i | 10.2% | 13.4% | 5.2% | 5.2%
CCOc1ccc2c(c1)C(=O)C(=O)N2CC1COc2ccccc2O1 (stereo not given) | 13µM* | i | -0.5% | ? | 9.3% | 8.2µM*
C=CCSc1nc2c(c(=O)[nH]c(=O)n2C)n1C/C=C(/C)Cl | i | 13µM* | -1.1% | 16.0% | -1.9% | -7.5%
CC(C)CCNC(=O)C1CCCN(S(=O)(=O)c2ccc3c(c2)CC(C)N3C(=O)C2CC2)C1 (stereo not given) | i | i | -4.9% | -2.2% | -11.0% | ?
COc1ccccc1NS(=O)(=O)c1ccc(-c2cnc(C3CC3)o2)cc1 | 1.03µM* | ? | ? | ? | 0.731µM* | 0.0%
O=C(c1ccc(Cn2c(=O)[nH]c3ccccc3c2=O)cc1)N1CCN(c2ccc(Cl)cc2)CC1 | ? | 20.6µM* | ? | 20.7% | ? | 17.2%
COc1ccc(NC(=O)CC2C(=O)N(c3cccc(OC)c3)C(=O)N2C2CCCCC2)cc1 (stereo not given) | i | 16.4µM* | 7.9% | 2.7% | 4.9% | -3.3%
CC(C)(C)c1ccc(C(=O)N2CCC2(C)C(=O)Nc2ccc3[nH]ncc3c2)cc1 (stereo not given) | i | i | -8.5% | . | ? | .
CCn1c(SCC(=O)N(C)c2c(N)n(Cc3ccccc3)c(=O)[nH]c2=O)nnc1-c1cccs1 | i | i | 8.3% | . | 10.5% | .
SMILES | KB-3-1 cytotox | KB-V1 MDR tox | HT1080-NT tox | MCF10A rerep | HT1080 IDH1KD tx | SW480 rereplic
CSc1ccccc1NC(=O)Nc1cccc(Cl)c1Cl | i | ? | -2.1% | 23.1µM* | -23.4% | 6.3%
Cc1nn2c([nH]c(=O)c3ccccc32)c1C=O | i | ? | 17.8µM* | 27.5% | ? | ?
COc1ccc(Cl)cc1NC(=O)c1cccc(-n2cnnn2)c1 | i | i | -0.4% | -1.5% | -0.7% | 8.8%
C[C@H](CO)N1C[C@H](C)[C@H](CN(C)C(=O)c2ccccc2F)Oc2ncc(Br)cc2C1=O | i | ? | -4.1% | . | -1.9% | .
COc1cc(OC)c(N(C)S(=O)(=O)c2cccc(C(=O)OCC(=O)c3c[nH]c4ccccc34)c2)cc1Cl | i | ? | -20.3% | 17.9% | ? | ?
CN(CC(=O)O)S(=O)(=O)c1ccc2c(c1)n(C)c(=O)c(=O)n2C | i | i | 17.9% | -4.2% | 15.7% | 7.2%
CNC(=S)N(CCc1c(C)[nH]c2ccc(C)cc12)Cc1cccs1 | i | ? | -18.6% | 3.66µM* | -14.8% | 29.6%
Nc1c(-c2ccccc2)sc2ccc3ccccc3[n+]12 | i | ? | -0.9% | 1.3% | -5.3% | 2.2%
Cc1cccc(C(=O)NCCc2nc3ccccc3n2Cc2ccc(Cl)cc2)c1 | ? | 10.3µM* | . | . | . | .
Cc1ccc(-n2c(-c3ccccc3)n[nH]c2=S)cc1 | i | i | 14.7% | 3.8% | 10.6% | 5.7%
O=C(NCc1ccccc1)NC1COc2ccccc2C1 (stereo not given) | i | i | . | . | . | .
CN(c1ccccc1C(=O)Nc1ccccc1-c1ccccc1)S(C)(=O)=O | i | i | 8.2% | -17.4% | 7.8% | -31.4%
COC(=O)c1ccc(NC(=O)c2nc(S(=O)(=O)Cc3ccccc3F)ncc2Cl)cc1 | ? | i | . | . | . | .
COc1ccc(C(=O)O/N=C(\N)Cc2ccc(Cl)cc2)cc1OC | ? | ? | 14.6µM* | ? | ? | ?
COc1cccc(C(=O)Nc2ccc3nc(SCC(=O)N4CCc5ccccc54)sc3c2)c1 | i | i | . | . | . | .
COc1cc(/C=C2\SC(=O)NC2=O)ccc1Oc1ccc([N+](=O)[O-])cc1[N+](=O)[O-] | i | i | -27.3% | 20.6µM* | ? | 20.8%
CCN(CC)CCNC(=O)Cc1nn(Cc2ccccc2)c(=O)c2ccccc12 | i | i | 0.7% | 174.6% | -8.5% | 2.31µM*
